Assay outcomes from PubChem BioAssay.
PG9 Ab binder: small molecules binding HIV-1 gp120 antibody PG9; TR-FRET gp120-PG9 antibody binding; inhibition, % at 6.7 µM; 360,000 compounds, 0.43% hits; in the data active means inhibition above about 8.5%
MBD2 inh: blocks human MBD2 binding to methylated DNA. TR-FRET, MBD2 binding to methylated oligonucleotide. inhibition, % at 4.4 µM. 370,000 compounds, 0.31% hits; in the data active means inhibition above about 13%
rCAG binder: r(CAG) repeat RNA binding. inhibition, % at 3 µM. TO-PRO-1 dye displacement fluorescence. 370,000 compounds, 1.3% hits. AID 651821;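 active means inhibition above the plate cutoff, the mean of all test compounds on that plate plus 3 SD, cut at about 35% in these data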;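 further: higher means more dye released from RNA so lower well fluorescence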
DNMT1 inh: blocks human DNA methyltransferase DNMT1; P26358; DNMT1 molecular beacon, Hinp1I cleavage, fluorescence; inhibition (reported as % activation of signal), % at 10 µM; 360,000 compounds, 0.83% hits; AID 588458; in the data active means inhibition above about 50%
LEDGF integ inh: blocks HIV-1 LEDGF/p75-dependent DNA integration | TR-FRET IN-LEDGF/p75 DNA integration, Eu/Cy5 | inhibition, % at 3.7 µM | 370,000 compounds, 0.64% hits | AID 743269;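 active means inhibition above the screen-wide mean plus 3 SD, cut at about 13% in these data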;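 further: signal is the Cy5 over europium emission ratio at 671 and 618 nm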
UHRF1 MBD2 ctr: blocks human UHRF1 binding to methylated DNA. inhibition, % at 4.4 µM. 370,000 compounds, 0.75% hits. UHRF1 binding to methylated oligo, TR-FRET. Q96T88; in the data active means inhibition above about 21%;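 further: UHRF1 SRA domain binding a hemimethylated CpG hairpin DNA probe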
Target sequence (Q96T88 whole entry, looked up, the tested form may be a part): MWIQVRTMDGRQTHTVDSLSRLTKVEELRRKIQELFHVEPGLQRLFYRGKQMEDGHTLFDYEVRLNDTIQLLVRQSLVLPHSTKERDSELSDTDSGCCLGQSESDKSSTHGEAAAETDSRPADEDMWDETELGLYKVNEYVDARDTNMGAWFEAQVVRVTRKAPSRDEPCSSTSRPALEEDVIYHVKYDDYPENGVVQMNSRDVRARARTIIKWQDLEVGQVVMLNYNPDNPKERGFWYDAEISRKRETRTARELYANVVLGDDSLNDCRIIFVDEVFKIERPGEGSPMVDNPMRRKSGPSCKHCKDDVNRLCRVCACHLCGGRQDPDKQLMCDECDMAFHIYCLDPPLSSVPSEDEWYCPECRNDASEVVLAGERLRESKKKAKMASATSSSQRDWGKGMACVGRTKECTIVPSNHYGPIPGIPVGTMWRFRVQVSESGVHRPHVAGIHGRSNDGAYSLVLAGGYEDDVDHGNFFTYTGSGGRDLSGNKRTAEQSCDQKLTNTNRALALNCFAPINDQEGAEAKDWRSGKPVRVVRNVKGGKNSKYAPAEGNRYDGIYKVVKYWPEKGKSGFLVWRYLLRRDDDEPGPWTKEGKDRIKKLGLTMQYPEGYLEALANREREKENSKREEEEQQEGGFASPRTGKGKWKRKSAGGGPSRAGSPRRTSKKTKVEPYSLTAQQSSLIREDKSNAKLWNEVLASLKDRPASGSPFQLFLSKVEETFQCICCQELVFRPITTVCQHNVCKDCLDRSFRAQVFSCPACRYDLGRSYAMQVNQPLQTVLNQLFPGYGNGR
rCAG binder conf: r(CAG) RNA repeat binding, confirmation; shares compounds with rCAG binder; TO-PRO-1 dye displacement fluorescence; inhibition, % at 3 µM; 4,300 compounds, 70% hits; AID 652065;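 active means inhibition above a per-plate cutoff, the mean inhibition of sample wells plus 3 SD, cut at about 35% in these data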;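 further: loss of TO-PRO-1 fluorescence as compound displaces dye from 1x1 AA loop RNA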
dCAG dye counter: disrupts DNA CAG TO-PRO-1 complex, flagging rCAG hits; shares compounds with rCAG binder; d(CAG) DNA oligo TO-PRO-1 dye displacement, fluorescence; inhibition, % at 3 µM; 4,300 compounds, 94% hits;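 active means inhibition above its plate's cutoff, the mean test-well inhibition plus 3 SD, cut at about 4.8% in these data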;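 further: hits displace the dye from DNA and so lower well fluorescence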
DNA CAG DR: DNA CAG dye complex inhibition, dose response counter-screen; shares compounds with rCAG binder; DNA CAG/GTC duplex TO-PRO-1 dye displacement fluorescence; IC50, µM; 250 compounds, 20% hits; AID 686960; in the data active means IC50 below about 10 µM
Large screens that a line does not name were inactive (follow-up assays come after a bar, where shown). This is a sample that favours compounds with a hit; in the whole collection about 3.5% have one here.

S=c1[nH]nc(COc2ccccc2)n1/N=C/c1ccccc1Br	rCAG binder 38 | rCAG binder conf 38 | dCAG dye counter 8.4
COc1ccc(NC(=O)c2ccccc2NS(=O)(=O)c2ccc(C)cc2)c([N+](=O)[O-])c1	rCAG binder 56 | rCAG binder conf 60 | dCAG dye counter 25
O=C(O)c1ccccc1-c1ccccc1C(=O)Nc1ccc2c(c1)[nH]c(=O)c1ccccc12	rCAG binder 68 | rCAG binder conf 62 | dCAG dye counter 27
COc1ccccc1OCCNc1ccc(S(=O)(=O)N2CCCC2)cn1	none
O[C@H](COc1cccc(Cl)c1)CN1CCC(C(O)(c2ccccc2)c2ccccc2)CC1	none (no result: PG9 Ab binder, DNMT1 inh)
O=C(O)c1ccccc1C(=O)N1N=C2/C(=C/c3cccc([N+](=O)[O-])c3)CCCC2C1c1cccc([N+](=O)[O-])c1 (configuration not stated)	rCAG binder 52 | rCAG binder conf 73 | dCAG dye counter 30
COc1cc(C=Nn2c(-c3ccc(F)cc3)n[nH]c2=S)ccc1OCc1ccccc1	rCAG binder 50 (no result: PG9 Ab binder, DNMT1 inh) | rCAG binder conf 53 | dCAG dye counter 17
CCCNC(=O)C1(C)CCCN(Cc2ccc(-c3ccccc3)o2)C1 (configuration not stated)	none
COc1cccc(-c2coc3c(C)c4oc(=O)c(CCC(=O)O)c(C)c4cc23)c1	rCAG binder 58 | rCAG binder conf 74 | dCAG dye counter 34 | DNA CAG DR inactive
CCN=c1scc(C)n1/N=C/c1cc(Br)c(O)c(Br)c1	rCAG binder 36 | rCAG binder conf 42 | dCAG dye counter 18
Cc1ccc(-n2c(O)c(C=Nc3ccccc3-c3n[nH]c(=S)[nH]c3=O)c3ccccc3c2=O)cc1C	rCAG binder 77 | rCAG binder conf 81 | dCAG dye counter 48
CCOC(=O)c1c(C)[nH]c(=S)c(C#N)c1-c1ccc(OC)cc1	none
CC(=O)OC(C)C1C2=C(C(=O)CC1(C)O)C(=O)c1c(ccc(-c3ccc4c(c3O)C(=O)C3=C(C4=O)C(C(C)OC(C)=O)C(C)(O)CC3=O)c1O)C2=O (configuration not stated)	rCAG binder 58.5 | rCAG binder conf 67.4 | dCAG dye counter 33.6 | DNA CAG DR 8
CCOC(=O)c1sc2nc3c(SCCC#N)cc(C(=O)c4cc(F)ccc4O)cn3c(=O)c2c1C	none
Cn1c(SCC(=O)Nc2cccc3ccccc23)nc(O)cc1=O	rCAG binder 40.8 | rCAG binder conf inactive | dCAG dye counter inactive
CCOC(=O)Cc1csc(NC(=O)c2cc(=O)c3ccccc3o2)n1	none
CCOc1ccc(C(=O)NCC(=O)NC(C)CCc2ccccc2)cc1OCC (configuration not stated)	none
O=C(O)C1=CC[C@@H](c2ccc(Cl)cc2)N(S(=O)(=O)c2ccc(Cl)cc2)[C@H]1c1ccccc1	rCAG binder 65.0 | rCAG binder conf 68.5 | dCAG dye counter 29.6
CCOc1ncccc1C(=O)Nc1ccc2c(C)cc(=O)oc2c1	none
COc1cc(/C=C2\C(=N)N3N=C(S(C)(=O)=O)SC3=NC2=O)ccc1OC(=O)c1ccco1	rCAG binder 43 | rCAG binder conf 80 | dCAG dye counter 48
Cc1cc(OCC(=O)N[C@@H](CSCc2ccccc2)C(=O)O)c2c(C)c(C)c(=O)oc2c1	rCAG binder 49 | rCAG binder conf 54 | dCAG dye counter 13
NC(CCc1ccccc1)c1csc(NC(=O)Nc2cccc(C(F)(F)F)c2)n1 (configuration not stated)	rCAG binder 39.8 | rCAG binder conf inactive | dCAG dye counter inactive
CCCCc1c(O)nc(SCC(=O)Nc2cccc3ccccc23)n(-c2ccccc2OC)c1=O	rCAG binder 35.1 | rCAG binder conf inactive | dCAG dye counter 7.8
O=C(Nc1sc2c(c1C(=O)O)CCCCC2)c1cccs1	rCAG binder 35.9 | rCAG binder conf inactive | dCAG dye counter 4.7
O=C(Nc1ccc(Cl)c(Cl)c1)C1CCCN(c2nnc(-n3cccc3)s2)C1 (configuration not stated)	none (no result: PG9 Ab binder, DNMT1 inh)
COc1ccc(OC)c(-c2cc(C(=O)N/N=C(\C)c3cccnc3)c3ccccc3n2)c1	none
Cn1ccsc1=NC(=O)c1cccc(C#N)c1	none
CCNc1nc(-c2sc(NC(=O)C(C)(C)C)nc2C)c(-n2cc(-c3ccccc3)nn2)s1	none (no result: DNMT1 inh)
CC(=O)c1cccc(NC(=S)NNC(=O)c2ccc(C)c([N+](=O)[O-])c2)c1	rCAG binder 41 | rCAG binder conf 38 | dCAG dye counter 15
CCc1nc2ccc(C(=O)Nc3cccc(OC)c3)cn2c1N(CC)CCOC	none
O=C(O)COc1ccccc1/C=N/Nc1ccc(S(=O)(=O)N2CCOCC2)cc1[N+](=O)[O-]	rCAG binder 52.2 | rCAG binder conf 39.3 | dCAG dye counter 9.3
COCCNC(=O)C1(C)CCN(Cc2ccc3ccccc3c2Br)C1 (configuration not stated)	none
CCN(Cc1ccccc1)S(=O)(=O)c1c(N)n(C)c(=O)n(C)c1=O	rCAG binder 52.5, UHRF1 MBD2 ctr 30.1 | rCAG binder conf inactive | dCAG dye counter inactive
O=C(O)Cn1cc(/C=N/NC(=O)c2cc3cc(Br)ccc3o2)c2ccccc21	rCAG binder 50.3 | rCAG binder conf 55.8 | dCAG dye counter 17.4
CCCC(C(=O)O)N1C(=O)/C(=C2\C(=O)N(C)c3ccccc32)SC1=S (configuration not stated)	rCAG binder 55.8 | rCAG binder conf 62.6 | dCAG dye counter 26.0
CC1(C(=O)NS(=O)(=O)c2cccs2)CCN1C(=O)Cc1ccccc1 (configuration not stated)	none
O=C(Nc1ccc(-c2csc(Nc3ccc(Cl)cc3)n2)cc1)c1cccc(C(F)(F)F)c1	rCAG binder 44.1 (no result: DNMT1 inh) | rCAG binder conf inactive | dCAG dye counter 11.1
CCOC(=O)C1=CN(Cc2cccc(F)c2)S(=O)(=O)N(CC)C1c1ccccc1 (configuration not stated)	none
CCCCCCCCN1C(=O)[C@@H](CC(=O)N2CCSCC2)C[C@@]2(C(=O)OC)C1=C[C@H](C(C)C)O[C@@H]2C1CC1	none (no result: PG9 Ab binder, DNMT1 inh)
C=CCn1c(SCc2c(C)noc2C)nc2sc3c(c2c1=O)CCCCC3	rCAG binder 40.3 | rCAG binder conf inactive | dCAG dye counter 4.7
CC(C)(C)N(Cc1cn(CC2CCCCC2)nn1)S(=O)(=O)c1ccccc1Br	none (no result: PG9 Ab binder, DNMT1 inh)
COc1cc(/C=N/NC(=O)[C@H](Cc2c[nH]c3ccccc23)NC(=O)OCC(C)C)cc([N+](=O)[O-])c1O	rCAG binder 70.2 | rCAG binder conf 48.0 | dCAG dye counter 16.9
Cc1ccc(C(=O)OCC(=O)NCc2cccs2)s1	none
O=C(Nc1sc2c(c1C(=O)O)CCCCC2)c1ccccc1F	rCAG binder 35.5 | rCAG binder conf inactive | dCAG dye counter inactive
Cc1ccc(/C=N/n2c(-c3cccc(Cl)c3)n[nH]c2=S)o1	none
